Test results from PubChem BioAssay AID624377 (The Scripps Research Institute Molecular Screening Center, 2012).
In all, about 360,000 compounds went through this assay and about 680 (0.19%) were called active. Cut-off read from the data, not from the text of the source: active = inhibition above about 25%; inactive = the rest. The entries come from a sample that favours actives as a whole.

The compounds below were run against Arf-GAP with SH3 domain, ANK repeat and PH domain-containing protein 1 (Homo sapiens) (UniProt Q9ULH1) (assay: blockers of ASAP1-stimulated ARF1 GTP hydrolysis – biochemical, fluorescence polarization, primary screen (AID 624377;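 note: 0% = vehicle with enzyme and substrate and 100% = no enzyme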)). Conditions: GDP FP detection, at 16.5 µM, stronger effect = higher value.
Arf-GAP with SH3 domain, ANK repeat and PH domain-containing protein 1 (Homo sapiens), sequence (Q9ULH1 325-724 limits assumed): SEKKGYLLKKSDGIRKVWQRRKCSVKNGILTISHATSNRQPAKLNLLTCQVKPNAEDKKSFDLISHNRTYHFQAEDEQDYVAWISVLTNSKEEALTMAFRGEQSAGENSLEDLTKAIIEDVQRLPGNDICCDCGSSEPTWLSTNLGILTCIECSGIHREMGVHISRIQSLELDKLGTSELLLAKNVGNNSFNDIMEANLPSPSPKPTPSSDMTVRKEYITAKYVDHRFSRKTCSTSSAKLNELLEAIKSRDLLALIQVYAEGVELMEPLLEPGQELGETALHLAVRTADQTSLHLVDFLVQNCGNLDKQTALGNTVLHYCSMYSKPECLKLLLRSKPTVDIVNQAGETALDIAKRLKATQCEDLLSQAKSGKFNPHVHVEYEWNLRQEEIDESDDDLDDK
For `COC(=O)[C@]12C[C@H](CC(=O)NCc3ccccc3)C(=O)N(CCC3=CCCCC3)C1=C[C@H](C(C)(C)C)O[C@@H]2C`, the inhibition was -6.37% (inactive). `COC(=O)C1=C(C)N(Cc2ccc(C(F)(F)F)cc2)C(=NCc2ccccc2)NC1c1ccccc1C(F)(F)F` (stereo unspecified) was tested, and the inhibition was -2.57% (inactive). With `C[C@H](O)[C@@H]1CN2CCc3ccc(-c4ccc5c(c4)OCO5)cc3[C@@H]2C[C@@H]1N(C)C(=O)C1CCCCC1` the inhibition was -4.95% (inactive). For `COc1cccc(CNC(=O)[C@H]2CCCN2C(=O)[C@H]2CCCN2C(=O)c2cc(F)cc(F)c2)c1`, the inhibition was 6.55% (inactive). In the case of `CCOC(=O)c1ccc(Nc2cc3ccccc3c(=O)[nH]2)cc1`, the inhibition is reported as 29.1% (active). In the case of `COC(=O)[C@]12C[C@H](CC(=O)NCCC(C)C)C(=O)N(CCc3ccc(OC)c(OC)c3)C1=C[C@H](C(C)(C)C)O[C@@H]2C`, the inhibition is reported as 10.4% (inactive). For `COC(=O)C1=C(C)N(Cc2ccc(C(F)(F)F)cc2)C(=NCc2ccc(C(F)(F)F)cc2)NC1c1cccc(Cl)c1` (stereo unspecified), the inhibition was 1.4% (inactive). With `Cc1[nH]c2ccccc2c1CC(=O)Nc1ccc(Nc2cccnc2)c(-c2cccc(Cl)c2)c1` the inhibition was 23.9% (inactive). With `C[C@H]1[C@H](c2ccccc2)Oc2cc(Br)ccc2S(=O)(=O)N1Cc1cccc(F)c1` the inhibition was -15.2% (inactive). With `CCC(=C/c1sc2ccc3ccccc3c2[n+]1C)/C=C1\Sc2ccc3ccccc3c2N1C` the inhibition was 41.1% (active). In the case of `COC(=O)C1=C(C)N(Cc2ccc(F)cc2)C(=S)NC1c1cccc(Cl)c1` (stereo unspecified), the inhibition is reported as -11.5% (inactive). For `Cc1[nH]nc2c1C(c1ccc(Br)cc1)NC2=O` (stereo unspecified), the inhibition was 13.4% (inactive). In the case of `CCCc1ccc(OCc2ccc(C(=O)N/N=C/c3cccc([N+](=O)[O-])c3)o2)c(OC)c1`, the inhibition is reported as -0.67% (inactive). With `COC(=O)c1c(-c2ccc(OC)cc2)c2c(c3c4cc(OC)ccc4n(S(=O)(=O)c4ccc(F)cc4)c13)C(=O)N(C)C2` the inhibition was -0.62% (inactive). For `C#CCNc1ccc(C(=O)OCC)cc1`, the inhibition was -6.34% (inactive). With `Cc1cc(NCCc2c[nH]c3ccccc23)ccc1Oc1cccnc1` the inhibition was 6.6% (inactive). For `COc1ccccc1C(=O)N1O[C@]23C=C[C@]14C[C@@H](O)CC[C@]4(C)C2CC[C@]1(C)[C@@H]([C@H](C)/C=C/[C@H](C)C(C)C)CC[C@H]13` (stereo partly specified), the inhibition was 6.77% (inactive). With `CC1CCCN(c2cccc3c2S(=O)(=O)N(Cc2ccc(F)cc2)[C@@H](C)[C@H](c2ccccc2)O3)C1` (stereo partly specified) the inhibition was 0.02% (inactive). With `O=C(N[C@H](C(=O)N1CCC[C@H]1C(=O)NCCc1ccccc1Cl)c1ccccc1)c1ccccc1` the inhibition was 8.89% (inactive). With `O=CNc1cc(-c2ccc(C(=O)N3CCOCC3)cc2)cn2c(-c3ccc(F)cc3)cnc12` the inhibition was 7.38% (inactive). For `CC(C)CNc1cccc2c1S(=O)(=O)N[C@H](CC(C)C)CO2`, the inhibition was 14.4% (inactive). `Nc1nc2c(ncn2[C@@H]2O[C@H](C(=O)N[C@H](Cc3ccccc3)C(=O)NCC3CCCCC3)[C@@H](O)[C@H]2O)c(=O)[nH]1` was tested, and the inhibition was 5.87% (inactive). In the case of `CC(=O)c1cccc(-c2cnc3c(NC=O)cc(-c4ccc(N5CCN(C)CC5)cc4)cn23)c1`, the inhibition is reported as 39.8% (active). In the case of `COc1ccc(-c2ccccc2C2Cc3nnccc3CN2C(=O)Nc2ccccc2)cc1` (stereo unspecified), the inhibition is reported as -1.04% (inactive). In the case of `COc1ccc(-c2cc(NC=O)c3ncc(-c4cccc(C(=O)N(C)C)c4)n3c2)c(OC)c1`, the inhibition is reported as -1.85% (inactive). `COC(=O)[C@]12C[C@H](CC(=O)NCc3ccc(C)o3)C(=O)N(CCC3=CCCCC3)C1=C[C@H](C(C)(C)C)O[C@@H]2C` was tested, and the inhibition was -6.9% (inactive). For `Cc1ccc2nc(SCC(=O)N3CCN(c4ccccc4)CC3)nc(=O)n2c1`, the inhibition was 14.1% (inactive). In the case of `CCOC(=O)/C=C/c1ccccc1O`, the inhibition is reported as 8.09% (inactive). With `COc1cc(/C=N/Nc2nn3cnnc3c3ccccc23)cc(OC)c1OC` the inhibition was 27.1% (active). `Cc1ccc(NC(=O)N2c3ccccc3SC2c2ccco2)c(C)c1` (stereo unspecified) was tested, and the inhibition was 0.24% (inactive). For `Cc1cc2nc3c(=O)[nH]c(=O)nc-3n(C[C@H](O)[C@H](O)[C@H](O)CO)c2cc1C`, the inhibition was 0.24% (inactive). For `CC(C)(C)c1ccc(S(=O)(=O)NCC2CCN(C(=O)C(=O)c3cc4ccccc4o3)CC2)cc1`, the inhibition was -6.17% (inactive). For `COc1ccccc1CCn1cnc(-c2ccccc2)c1C(C)C`, the inhibition was 16.9% (inactive). With `CCCCCCCCN1C(=O)[C@@H](CC(=O)NCc2ccccc2)C[C@@]2(C(=O)OC)C1=C[C@H](C(C)(C)C)O[C@@H]2C` the inhibition was 4.65% (inactive). In the case of `COC(=O)C1=C(C)NC(=O)/C1=C/c1ccc(CNS(=O)(=O)c2ccc(C)cc2)o1`, the inhibition is reported as -2.9% (inactive). In the case of `Nc1ncnc2c1ncn2[C@@H]1O[C@H](C(=O)N[C@@H](CCc2ccccc2)C(=O)NCC(=O)N2CCOCC2)[C@@H](O)[C@H]1O`, the inhibition is reported as -8.44% (inactive). For `Cc1ccc2nc(SCC(=O)Nc3cccc4ccccc34)nc(=O)n2c1`, the inhibition was 16.5% (inactive). In the case of `C=CCN=C1NC(c2cccc(C(F)(F)F)c2)C(C(=O)OC)=C(C)N1C` (stereo unspecified), the inhibition is reported as -4.81% (inactive). With `COC(=O)C1=C(C(=O)OC)C2C=C(C(C)C)C1C(=O)C2(C)O` (stereo unspecified) the inhibition was -14.9% (inactive). `C[C@H]1CN([C@@H](C)CO)C(=O)CCCn2nncc2CO[C@@H]1CN(C)C(=O)Nc1ccc(N2CCN(C)CC2)cc1` was tested, and the inhibition was 6.23% (inactive). With `COc1cccc(CNC(=O)[C@H]2CCCN2C(=O)[C@H]2CCCN2C(=O)C2CCCCC2)c1` the inhibition was -4.66% (inactive). For `O=C(O)c1cccnc1Sc1ncnc2sc3c(c12)CCC3`, the inhibition was 8.49% (inactive). `COC(=O)[C@]12C[C@H](CC(=O)NCCCCc3ccccc3)C(=O)N(Cc3ccc4c(c3)OCO4)C1=C[C@H](C(C)(C)C)O[C@@H]2C` was tested, and the inhibition was -6.7% (inactive). `OCCNCCOc1ccc(Cl)c(Cl)c1` was tested, and the inhibition was -8.06% (inactive). For `OC(CCl)CCl`, the inhibition was 12.1% (inactive). In the case of `OC(c1ccccc1)(c1ccccc1)C1CCN(CCCOc2ccc(-c3ccsc3)cc2)CC1`, the inhibition is reported as 13.7% (inactive). In the case of `O=C(C(=O)N1CCC(CNS(=O)(=O)Cc2ccccc2)CC1)c1cc2ccccc2o1`, the inhibition is reported as -10.9% (inactive). In the case of `CC(C)[C@@H](C)/C=C/[C@@H](C)[C@H]1CC[C@@H]2[C@]1(C)CCC1[C@]23C=C[C@]2(C[C@@H](O)CC[C@]12C)N(c1ccc([N+](=O)[O-])cn1)O3` (stereo partly specified), the inhibition is reported as 7.77% (inactive). With `COc1ccc(CCNC(=O)c2ccc3c(c2)NC(=O)C(N2CCOCC2)S3)cc1OC` (stereo unspecified) the inhibition was -5.91% (inactive). `CCc1c(-c2ccccc2OC)ncn1CCc1ccccc1OC` was tested, and the inhibition was 8.29% (inactive). With `COC(=O)C1=C(C)NC(=S)NC1c1ccc(OC)cc1` (stereo unspecified) the inhibition was 3.47% (inactive). With `O=C(N/N=C/c1cccc([N+](=O)[O-])c1)C1CC(=O)N(c2ccc(Br)cc2)C1` (stereo unspecified) the inhibition was -8.22% (inactive). `COc1ccccc1-c1ccc([C@@H]2C[C@H]3[C@H](CON3C)CN2S(=O)(=O)c2cc(Cl)cc(Cl)c2)cc1` was tested, and the inhibition was -15.3% (inactive). For `CC(C)CNc1cccc2c1S(=O)(=O)N[C@H](C)CO2`, the inhibition was -1.48% (inactive). In the case of `CCOc1cc(/C=N/NC(=O)c2ccncc2)cc(Br)c1O`, the inhibition is reported as -12.7% (inactive). `OCCNc1nc(Nc2ccc(Cl)c(Cl)c2)nc2ccccc12` was tested, and the inhibition was 26% (active). In the case of `CC1(C)OC(=O)C2=C(CC(CCc3ccccc3)OC2c2ccc(Cl)cc2)O1` (stereo unspecified), the inhibition is reported as 0.87% (inactive). With `CSc1ccc(Oc2cccc3c2S(=O)(=O)N([C@H](C)c2ccccc2)C[C@@H](COCc2ccccc2)O3)cc1C` the inhibition was 0.74% (inactive). With `C=CCC[C@H](CCCCC)OC(=O)/C=C/[C@H](O)[C@@H](O)C[C@@H](O)CC=C` the inhibition was 5.11% (inactive). With `C#CCN([C@@H](C)C(=O)OCC)S(=O)(=O)c1ccc(Br)cc1F` the inhibition was 3.17% (inactive). For `Fc1ccc(-c2ccc(-c3nn4c(-c5ccco5)nnc4s3)o2)cc1`, the inhibition was -2.12% (inactive). With `COC(=O)C1=C(C)N(Cc2cccc(C(F)(F)F)c2)C(=NCc2ccccc2)NC1c1ccc(Cl)cc1` (stereo unspecified) the inhibition was 8.8% (inactive). In the case of `Cc1nc(NC(=O)C(C)(C)C)sc1[N+](=O)[O-]`, the inhibition is reported as -0.12% (inactive). For `CCOC(=O)C1CSCCS(=O)(=O)N1Cc1ccc(Cl)cc1` (stereo unspecified), the inhibition was 1.02% (inactive). With `CN(C)C(=O)N1CCN(C(=O)[C@@H](Cc2ccccc2)NC(=O)[C@H]2O[C@@H](n3ccc(N)nc3=O)[C@H](O)[C@@H]2O)CC1` the inhibition was -4.92% (inactive). With `CC(=O)C1=C(C)N(Cc2ccccc2)C(=S)NC1c1cccc(Br)c1` (stereo unspecified) the inhibition was -2.66% (inactive). `O=C(NS(=O)(=O)c1cccs1)[C@H]1O[C@@H](n2ccc(=O)[nH]c2=O)[C@H](O)[C@@H]1O` was tested, and the inhibition was -0.42% (inactive). For `Nc1ncnc2c1ncn2C1OC(CO)CC1O` (stereo unspecified), the inhibition was 3.34% (inactive). With `CC[C@H](C)[C@H]1CNC(=O)C(=O)N1CC1CCN(CCc2ccc(OC)c(OC)c2)CC1` the inhibition was -3.91% (inactive). `COC(=O)[C@]12C[C@H](CC(=O)NCc3ccc(OC)c(OC)c3)C(=O)N(Cc3ccccc3)C1=C[C@H](C(C)C)O[C@@H]2C1CC1` was tested, and the inhibition was -17.1% (inactive). In the case of `CCOC(=O)c1ccc(NC(=O)c2c(NCc3ccccc3)[nH]c(=O)[nH]c2=O)cc1`, the inhibition is reported as -2.85% (inactive). `COC(=O)N1Cc2ccnnc2CC1c1ccccc1Br` (stereo unspecified) was tested, and the inhibition was 7.59% (inactive). With `COC(=O)[C@]1(Cc2ccccc2)NC=C(C(=O)c2ccccc2)[C@@H]1c1cccc(OC)c1` the inhibition was -16.7% (inactive). In the case of `C=CC1=CCN(S(=O)(=O)C(C)(C)C)[C@@H]1CCO`, the inhibition is reported as -14.4% (inactive). `C=CCN1C(=O)N(Cc2ccccc2)c2ccccc2S1(=O)=O` was tested, and the inhibition was 10.9% (inactive). For `COc1cc(Nc2nc3ccc(Cl)cc3n3cnnc23)cc(OC)c1OC`, the inhibition was -7.78% (inactive).
